Among the data in PubChem BioAssay AID651819 (National Center for Advancing Translational Sciences (NCATS), 2012) are activity change values, retold here.

The structures appear in SMILES notation. Hit rate of the full screen: of about 360,000 compounds, about 1,100 (0.31%) were called active. This is one part of a sample in which actives are shown more often than they occur. Unmarked numbers belong to inactive results. Cut-off read from the data, not from the text of the source: active = activity change below about -30%; inactive = the rest.
% is set by controls: 0 for no effect and ±100 for the full control effect.

The experiment concerns cytosolic chaperonin (CCT/TRiC complex). Nature of the experiment: High-Throughput Screening for Modulators of Cytosolic Chaperonin Activity. The settings on record: purified chaperonin ATPase assay, HTRF ADP detection, 30 min; stronger effect = lower value. The text has this:
The eukaryotic chaperonin named TRiC (for TCP-1 ring complex), also called CCT (for chaperonin containing TCP1), is an essential and conserved chaperone required for the folding and activation of 10-15% of the proteins encoded by the human genome. […] Despite its central role in cellular folding, little is known about TRiC mechanism and mode of substrate binding. Currently, no specific TRiC inhibitors are available. Given the early promise of other chaperone-directed inhibitors as cancer therapeutics (e.g. HSP90 inhibitors), inhibitors of TRiC activity may also selectively target transformed cells and have potential use as therapeutics for cancer.
To this end, a miniaturized assay was developed to screen against the Molecular Libraries Small Molecule Repository (MLSMR).
NIH Chemical Genomics Center [NCGC]
NIH Molecular Libraries Probe Centers Network [MLPCN]
Assay Submitter (PI): Judith Frydman, Stanford University
1.5 uL/well TRiC enzyme suspended in buffer (30 mM TRIS pH7.4, 100 mM KCl, 5 mM MgCl2, 1 mM DTT) was added with BioRAPTR FRD dispenser at 40 nM or 20 nM (based on the enzymatic activity of used batches) final concentration to a white solid bottom medium binding 1536-well plate (Greiner Bio-One, Monroe, NC), and quickly spanned down. 23 nl/well of compound solutions in DMSO were added with a pintool transfer (Kalypsis, San Diego, CA) at a single 76 uM final concentration. Next, 1.5 µl/well ATP was dispensed with BioraptR at 10 uM final concentration after which the plates were incubated at 37 deg C for 30 min. HTRF(R) Transcreener(R) ADP (Cisbio US, Bedford, MA) detection reagents were prepared accordingly to the protocol and dispensed into the plate (1.5 uL/well each), incubated for 30 min at ambient temperature. Then, the plates were read using Envision reader with excitation at 330nm and emission at 615nm (Eu(3)-Cryptate donor signal) and 665nm (d2 acceptor signal). The ratio of […] was calculated for each well.
With `COc1ccc(-c2nc(CS(=O)(=O)CC(=O)NCc3cccc(Br)c3)c(C)o2)cc1`, the activity change is -0.857%.

Regarding `COc1ccc(-c2csc(NC(=O)c3ccc(N4C(=O)CCC4=O)cc3)n2)cc1OC`, the activity change was -39.6% (active).

On to `Cc1ccccc1NC(=O)C(C)c1ccc(-c2ccccc2)c(F)c1` (configuration not stated), for which the activity change is -2.15%.

Take `O=C1NC(c2ccccc2)=NC1(Nc1ccccn1)C(F)(F)F` (configuration not stated): the activity change was -1.42%.

On to `COc1cc(NC(=O)c2ccc(-c3csc(C)n3)cc2)c(OC)cc1Cl`, for which the activity change is -4.58%.

As for `COc1cccc(-c2nn(-c3ccccc3)cc2/C=C(\C#N)C(=O)NCCCn2ccnc2)c1`, the activity change was -0.966%.

`Cc1ccc(O)c(/C=N/NC(=O)COc2ccc3c(C)cc(=O)oc3c2)c1`: the activity change was 2.07%.

As for `CC1=C(C(=O)OC(C)(C)C)C(c2ccc(Br)cc2)NC(=O)N1CCCC(=O)O` (configuration not stated), the activity change was -0.201%.

On to `CC(=O)Nc1ccc(NC(=O)C(NS(=O)(=O)c2ccc3c(c2)OCCO3)C(C)C)cc1` (configuration not stated), for which the activity change was -1.81%.

`O=C(CCCCCn1c(=S)[nH]c2cc3c(cc2c1=O)OCO3)N1CCN(c2ccc(F)cc2)CC1`: the activity change was -31.7% (active).

In the case of `Cc1ccc2c(c1)c1ncnc(N3CCc4ccccc4C3)c1n2C`, the activity change is 1.95%.

As for `Cc1ccc(S(=O)(=O)NCC(=O)Nc2ccc3c(c2)OCCO3)cc1`, the activity change is -2.11%.

As for `CC1=C(C(=O)NC2CC(C)(C)Cc3c2cnn3-c2ccc(C)cc2)OCCO1` (configuration not stated), the activity change was -89.1% (active).

Turning to `CSCCC1NC2(C(=O)Nc3ccc(Cl)cc32)[C@@H]2C(=O)N(C3CCCC3)C(=O)[C@H]12` (some centres not stated), the activity change is 1.03%.

Turning to `CC1CCC2(CC1)NC(=O)N(CC(=O)c1cccn1C)C2=O` (configuration not stated), the activity change is 0.876%.

For the molecule `Cc1onc(-c2c(Cl)cccc2Cl)c1C(=O)c1c[nH]c(C(=O)NC2CC2)c1`, the activity change was 0.407%.

On to `CCOc1c2ccc(C(=O)NC3CCCc4ccccc43)cc2nn1CC` (configuration not stated), for which the activity change was -6.07%.

For the molecule `COc1cccc(NC(=O)CSc2nnc(C3CCCCC3)n2N)c1`, the activity change was -45.1% (active).

With `O=C(CSCc1ccccc1Cl)NNC(=O)c1ccccc1`, the activity change is -0.322%.

With `Cc1occc1C(=O)Nc1cccc(S(=O)(=O)N2CCOCC2)c1`, the activity change was -3.31%.

For `Cc1ccc2nc(SCC(=O)NC3CCCC3)[nH]c2c1`, the activity change was -1.34%.

Turning to `COc1ccc(S(=O)(=O)N2CCOC2CNC(=O)C(=O)NCc2ccncc2)cc1OC` (configuration not stated), the activity change was 0.662%.

For the molecule `CC(=O)Nc1ccc(S(=O)(=O)NCC2CCC(C(=O)NCCc3ccccc3)CC2)cc1` (configuration not stated), the activity change was -1.57%.

For the molecule `CC(NS(=O)(=O)c1ccc(Cl)cc1)C(=O)Nc1ccc2c(c1)OCCO2` (configuration not stated), the activity change is -38.5% (active).

As for `Cc1ccc(CNC(=O)CCN2C(=O)[C@@H]3Cc4ccccc4CN3C2=O)cc1`, the activity change is -0.496%.

Consider `OC(c1ccccc1)c1nc(-c2cnc3ccccc3c2)cs1` (configuration not stated), for which the activity change is -40.1% (active).

As to `COc1cc(Cl)c(C)cc1NC(=O)CSc1nnc(-c2ccco2)n1CC(C)C`, the activity change was -2.06%.

Take `CCN(CC)CCCN=C(N)N`: the activity change is -0.0838%.

On to `C=CCNc1nc(N)c([N+](=O)[O-])c(NC2CCCCC2)n1`, for which the activity change is -43.9% (active).

With `C=CCN(N=Nc1cccc([N+](=O)[O-])c1)c1cccc([N+](=O)[O-])c1`, the activity change is -0.537%.

As for `O=C(CSCc1c(F)cccc1Cl)NCC1CCCO1` (configuration not stated), the activity change was -0.136%.

Regarding `COc1cc(C=O)ccc1Oc1nnnn1-c1ccccc1`, the activity change was 0.228%.

As for `O=C(CCN1C(=O)[C@@H]2Cc3ccccc3CN2C1=O)NCc1ccccc1`, the activity change is -37.1% (active).

On to `Cc1cc(C(=O)NNC(=S)NC(C)c2ccccc2)cs1` (configuration not stated), for which the activity change was -0.958%.

With `O=C(O)c1ccccc1-c1ccccc1C(=O)NCc1cccnc1`, the activity change was -1.06%.

In the case of `Cc1ccc(-c2nc(CS(=O)(=O)CC(=O)NCc3ccc4c(c3)OCO4)c(C)o2)cc1`, the activity change was -39.8% (active).

`O=C(c1ccc(Cl)cc1)n1cnc2ccccc21`: the activity change was -0.842%.

Regarding `CCCSc1nsc(N)n1`, the activity change was -1.36%.

As to `COC(=O)c1ccc(Nc2ncnc3sccc23)cc1`, the activity change was -2.64%.

For the molecule `Cc1ccc(CN2C(=O)CCC2C(=O)NCCCN2CCCCC2C)cc1` (configuration not stated), the activity change was 0.0456%.

Regarding `COc1ccc2ccn(C)c2c1`, the activity change was 1.51%.

Regarding `COC(=O)Nc1ncc(CN2C(=O)c3ccccc3C2=O)s1`, the activity change was -0.4%.

For `O=C(Nc1ccccc1-c1nnn(CC(=O)N2CCCc3ccccc32)n1)c1cccc(Cl)c1`, the activity change was -0.628%.

Take `O=C(CCC(=O)c1cccs1)NC1CCCCCC1`: the activity change is 0.811%.

Turning to `CN(C(=O)CC(NC(=O)c1ccccc1)(c1ccccc1)c1ccccc1)c1ccccc1`, the activity change was -1.61%.

`CCOC(=O)CSc1ccccn1`: the activity change is -41% (active).

With `C[C@H]1Cn2cnc(C(=O)N[C@H](C)c3ccccc3)c2C(=O)N1`, the activity change was -0.974%.

For `O=C(NCCCN1CCCCC1)c1ccc2c(c1)NC(=O)C(N1CCOCC1)S2` (configuration not stated), the activity change was -0.706%.

As to `Cc1[nH]n(C)c(=O)c1C(=O)c1c(-c2c(Cl)cccc2Cl)noc1C`, the activity change is -45.8% (active).

Consider `Cc1ccccc1NC(=O)c1cc(S(=O)(=O)N2CCOCC2)cs1`, for which the activity change was -3.83%.

On to `CCOC(=O)[C@@H]1[C@H]2COc3ccc(Br)cc3[C@H]2N2C(=O)N(c3ccc(Cl)cc3)C(=O)[C@@]12C`, for which the activity change is -1.17%.

`COc1ccc(NC(=O)CS(=O)(=O)c2ccccc2)cc1`: the activity change is -61% (active).

Consider `COc1ccc(CCNS(=O)(=O)c2ccc(Cl)s2)cc1OC`, for which the activity change is -1.56%.

Turning to `CCc1ccccc1NC(=O)Cc1cn(C)c2ccccc12`, the activity change was -2.82%.

With `C=CCOc1ccc(/C=N/NC(=O)C(C)Sc2ccccn2)cc1OCC` (configuration not stated), the activity change was -2.2%.

In the case of `CCO[C@H]1OC(C(=O)N2CCN(Cc3ccccc3)CC2)=C[C@@H](c2cn(C(C)=O)c3ccccc23)[C@@H]1CCCO`, the activity change is 0.631%.

For `OCC1(CCc2ccccc2)CCN(Cc2ccc3nsnc3c2)CC1`, the activity change is -4.83%.
